Results taken from PMC5540273 (PLoS ONE, 2017).

Legend:
Details in all cases: concentration: 1 μM, replicates: in singlicate; n = 1
[1] = test system: T1, MEK5
T1 construct: gene MAP2K5

[2] = test system: T2, MEK6
T2 construct: gene MAP2K6

[3] = test system: MELK
[4] = test system: MERTK
[5] = test system: MET
[6] = test system: T3, MINK
T3 construct: gene MINK1

[7] = test system: MKK7
[8] = test system: MKNK1
[9] = test system: MKNK2
[10] = test system: T4, MLCK
T4 construct: gene MYLK3
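Also: KINOMEscan kinase panel screen.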

Compound | %Inh [1] [%] | %Inh [2] [%] | %Inh [3] [%] | %Inh [4] [%] | %Inh [5] [%] | %Inh [6] [%] | %Inh [7] [%] | %Inh [8] [%] | %Inh [9] [%] | %Inh [10] [%]
O=C(Nc1n[nH]c2nc(-c3cccc(O)c3)ccc12)C1CC1 [SB-711805] | 95.9 | 0 | 3 | 47 | 0 | 51 | 0 | 0 | 26 | 94.5
CC(=O)Nc1cn2nc(Oc3cccc(NC(=O)c4cccc(C(F)(F)F)c4)c3)ccc2n1 | 93.3 | 5 | 20 | 73 | 16 | 22 | 0 | 0 | 0 | 0
Cc1ccc(C)c(NC(=O)Nc2ccc(C)c(-c3ccc(C(=O)Nc4ccncc4)cc3)c2)c1 [GSK1398473] | 3 | 0 | 81 | 22 | 0 | 6 | 0 | 0 | 4 | 0
CNc1nccc(-c2ccc3c(N)n[nH]c3c2)n1 [GSK2206003] | 49 | 9 | 61 | 21 | 0 | 59 | 0 | 41 | 97.9 | 76
Nc1ncc(-c2ccc3nccc(-c4ccncc4)c3c2)cc1S(=O)(=O)N1CCCCC1 [GSK1693850] | 50 | 12 | 36 | 35 | 0 | 31 | 0 | 2 | 6 | 0
Cl.N#CCc1ccc(Nc2nccc(Nc3ccc(Oc4ccccc4)cc3)n2)cc1 [GW639905] | 99.9 | 0 | 0 | 0 | 0 | 0 | 0 | 0 | 33 | 0
CN(c1ccc(NC(=O)N2CCN(CCCN3CCOCC3)CC2)cc1)c1ccnc(Nc2ccc(CS(C)(=O)=O)cc2)n1.Cl [GW830899] | 80 | 0 | 0 | 0 | 67 | 0 | 0 | 33 | 0 | 0
Cc1ccc(-c2ccc3occ(-c4ccc(S(C)=O)cc4)c3c2)nn1 (centres unmarked) | 0 | 0 | 0 | 0 | 0 | 0 | 0 | 0 | 0 | 5
CCNC(=O)/C=C/c1n[nH]c2cc(Sc3ccccc3C(=O)NC)ccc12 | 45 | 0 | 7 | 20 | 13 | 56 | 0 | 0 | 1 | 0
COC(=O)Nc1nc2ccc(Oc3ccc(NC(=O)Nc4cc(C(F)(F)F)ccc4F)cc3)cc2[nH]1.Cl [GW654607] | 94.2 | 7 | 0 | 98.5 | 88 | 15 | 0 | 73 | 94.9 | 0
O=C(Nc1n[nH]c2nc(-c3ccccc3O)ccc12)C1CC1 [SB-711880] | 63 | 0 | 0 | 27 | 0 | 74 | 0 | 0 | 38 | 57
CC(C)NCC(Cc1ccccc1)NC(=O)c1cc(Br)c(-c2ccnc3[nH]ccc23)s1.Cl.Cl (centres unmarked) [GSK1383281] | 3 | 79 | 97.5 | 39 | 17 | 37 | 0 | 0 | 90.5 | 13
Cc1cc(-c2c(-c3ccc(F)cc3)ncn2CCCN2CCOCC2)nc(N)n1 [SB-222517] | 26 | 29 | 0 | 0 | 0 | 15 | 0 | 0 | 0 | 0
O=C(O)C(F)(F)F.O=c1[nH]ccc2nc(N[C@@H]3CCNC3)nc(Nc3ccc4c(c3)S(=O)(=O)CC4)c12 [GSK2181306] | 99.9 | 68 | 92.2 | 91.7 | 26 | 96.6 | 0 | 3 | 24 | 98.1
Cn1cc(-c2ccc3c(c2)CCN3C(=O)Cc2cc(F)cc(C(F)(F)F)c2)c2c(N)ncnc21 [GSK2635225] | 33 | 0 | 0 | 63 | 21 | 7 | 4 | 0 | 2 | 0
CCn1c(-c2nonc2N)nc2c(-c3ccccc3)ncc(OCCCN)c21.O=C(O)C(F)(F)F.O=C(O)C(F)(F)F [GSK260205] | 92.8 | 0 | 20 | 7 | 21 | 95.7 | 0 | 0 | 1 | 9

Compound | %Inh [1] [%] | %Inh [2] [%] | %Inh [3] [%] | %Inh [4] [%] | %Inh [5] [%] | %Inh [6] [%] | %Inh [7] [%] | %Inh [8] [%] | %Inh [9] [%] | %Inh [10] [%]
O=C(Nc1n[nH]c2nc(-c3ccccc3)ccc12)C1CC1 [SB-708999] | 76 | 0 | 13 | 27 | 0 | 71 | 31 | 30 | 1 | 62
Cc1ccccc1CC(=O)N1CCc2cc(-c3cn(C)c4ncnc(N)c34)ccc21 [GSK2603346] | 99.9 | 73 | 7 | 46 | 70 | 0 | 0 | 7 | 55 | 6
Cl.O=C(Nc1ccc(Oc2ccc3[nH]c(NC(=O)c4ccco4)nc3c2)cc1)Nc1cc(C(F)(F)F)ccc1F [GW683134] | 85 | 0 | 0 | 99.6 | 83 | 0 | 0 | 46 | 93.5 | 15
COc1ccc(NC(=O)c2ccoc2)cc1-c1ccc(C(=O)NCC2CC2)cc1 [GW810437] | 41 | 16 | 29 | 0 | 0 | 7 | 0 | 0 | 13 | 0
O=C(O)C(F)(F)F.O=c1[nH]ccc2nc(N[C@@H]3CCNC3)nc(Nc3cc(Cl)cc(Cl)c3)c12 [GSK2188764] | 100 | 34 | 100 | 51 | 0 | 97.6 | 20 | 0 | 14 | 99.1
CN(c1ccc(NC(=O)Nc2cccc(Cl)c2)cc1)c1ccnc(N)n1.Cl [GW830707] | 48 | 0 | 11 | 0 | 1 | 0 | 17 | 52 | 95.6 | 10
COc1cccc(CC(=O)N2CCc3cc(-c4cn(C)c5ncnc(N)c45)ccc32)c1 [GSK2608899] | 99.7 | 0 | 13 | 75 | 75 | 19 | 0 | 9 | 14 | 10
Cc1cccc(Nc2nc(NCCN)ncc2C(N)=O)c1 [GSK1292139] | 99.2 | 19 | 1 | 3 | 29 | 87 | 0 | 13 | 15 | 14
Cc1nn2c(=O)cc(N3CCO[C@H](C)C3)nc2n1Cc1cccc(Cl)c1Cl [GSK2373693] | 19 | 0 | 2 | 17 | 0 | 0 | 0 | 0 | 19 | 0
CN(c1ccc2c(c1)nc(NCc1ccccc1)n2C)c1ccnc(Nc2ccc(CS(C)(=O)=O)cc2)n1.Cl [GW811603] | 89 | 0 | 17 | 36 | 46 | 0 | 23 | 54 | 43 | 0
O=C(Nc1n[nH]c2cc(-c3cccs3)ccc12)C1CC1 [SB-731284] | 33 | 0 | 0 | 0 | 0 | 67 | 0 | 31 | 28 | 71
Nc1ncc(-c2cn[nH]c2)c2scc(-c3ccc4c(c3)CCN4C(=O)Cc3ccccc3)c12 [GSK2593067] | 99.9 | 0 | 32 | 73 | 77 | 33 | 34 | 0 | 11 | 6
O=C1NC(=O)C(c2ccccc2Cl)=C1Nc1cccc(Cl)c1 [SB-342409] | 53 | 0 | 0 | 1 | 0 | 0 | 23 | 0 | 18 | 3
CN(C)CCOc1ccc(-c2cc(-c3ccc(Cl)c(O)c3)c(-c3ccncc3)[nH]2)cc1.Cl.Cl [SB-684387] | 21 | 0 | 15 | 0 | 43 | 36 | 0 | 7 | 4 | 13
N#Cc1cnc2cc(-c3cnc(CNCCN4CCOCC4)s3)ccc2c1Nc1ccc(Oc2ccccc2)cc1 [GW664114] | 99.9 | 0 | 15 | 72 | 7 | 95.2 | 6 | 6 | 6 | 0
CC(C)c1nc(-c2ccc(F)c(NS(=O)(=O)c3c(F)cccc3F)c2)c(-c2ccnc(Nc3ccc(N4CCOCC4)nc3)n2)s1 [GSK1804250] | 100 | 22 | 45 | 54 | 70 | 26 | 15 | 21 | 11 | 0
